Structures can show the parent of a compound that is named as a salt. ± gives the standard deviation of the averaged measurements.
Experiments:
[1] = system: Saccharomyces cerevisiae BY4741 SeMeCo community; test: mean cell size (pixel area) (pixels); higher = larger cells; details: 10 µM; 24 h; SM minimal medium
How it was run: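 A Saccharomyces cerevisiae BY4741 community carrying four plasmids, each with a fluorescent marker and each complementing one auxotrophy, was exposed for 24 h to drug at a final 10 µM in SM medium in acoustically predosed 384-well plates. The overnight preculture (OD600 = 1.0) was diluted to OD600 = 0.3 before 70 µl was added per well. Cells were then fixed with paraformaldehyde, imaged by automated confocal microscopy and analysed in Harmony to derive mean cell pixel area per well, averaged over 3 replicates. Same SeMeCo high-content imaging drug screen: Selleck FDA-approved drugs at 10 µM, 24 h in SM medium, 384-well plates, 3 replicates.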

[2] = system: Saccharomyces cerevisiae BY4741 SeMeCo community; test: z-score of prototroph abundance vs DMSO median; higher = larger share of this subpopulation than in DMSO controls; details: 10 µM; 24 h; SM minimal medium; subpopulation (auxotrophy): Prototroph
How it was run: (§1)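 A Saccharomyces cerevisiae BY4741 community carried four plasmids, each restoring one auxotrophy and encoding a distinct fluorescent protein. It was pre-grown overnight to OD600 1.0, diluted to 0.3, and 70 µl was added to 384-well plates acoustically predosed with library drugs (10 µM final), then grown 24 h in minimal SM medium. Cells were paraformaldehyde-fixed and imaged by automated confocal microscopy, with single-auxotroph fluorescent strains setting thresholds and autofluorescence correction. Each subpopulation's abundance was scored as a z-score against the vehicle-well median.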

[3] = system: Saccharomyces cerevisiae BY4741 SeMeCo community; test: z-score of subpopulation abundance vs DMSO median, subpopulation auxotrophic for M; higher = larger share of this subpopulation than in DMSO controls; details: 10 µM; 24 h; SM minimal medium; subpopulation (auxotrophy): M
How it was run: as §1

[4] = system: Saccharomyces cerevisiae BY4741 SeMeCo community; test: z-score of subpopulation abundance vs DMSO median, subpopulation auxotrophic for L; higher = larger share of this subpopulation than in DMSO controls; details: 10 µM; 24 h; SM minimal medium; subpopulation (auxotrophy): L
How it was run: as §1

[5] = system: Saccharomyces cerevisiae BY4741 SeMeCo community; test: z-score of subpopulation abundance vs DMSO median, subpopulation auxotrophic for H; higher = larger share of this subpopulation than in DMSO controls; details: 10 µM; 24 h; SM minimal medium; subpopulation (auxotrophy): H
How it was run: as §1

[6] = system: Saccharomyces cerevisiae BY4741 SeMeCo community; test: z-score of subpopulation abundance vs DMSO median, subpopulation auxotrophic for LU; higher = larger share of this subpopulation than in DMSO controls; details: 10 µM; 24 h; SM minimal medium; subpopulation (auxotrophy): LU
How it was run: as §1

[7] = system: Saccharomyces cerevisiae BY4741 SeMeCo community; test: z-score of subpopulation abundance vs DMSO median, subpopulation auxotrophic for LM; higher = larger share of this subpopulation than in DMSO controls; details: 10 µM; 24 h; SM minimal medium; subpopulation (auxotrophy): LM
How it was run: as §1

[8] = system: Saccharomyces cerevisiae BY4741 SeMeCo community; test: z-score of subpopulation abundance vs DMSO median, subpopulation auxotrophic for UM; higher = larger share of this subpopulation than in DMSO controls; details: 10 µM; 24 h; SM minimal medium; subpopulation (auxotrophy): UM
How it was run: as §1

[9] = system: Saccharomyces cerevisiae BY4741 SeMeCo community; test: z-score of subpopulation abundance vs DMSO median, subpopulation auxotrophic for HL; higher = larger share of this subpopulation than in DMSO controls; details: 10 µM; 24 h; SM minimal medium; subpopulation (auxotrophy): HL
How it was run: as §1

[10] = system: Saccharomyces cerevisiae BY4741 SeMeCo community; test: z-score of subpopulation abundance vs DMSO median, subpopulation auxotrophic for HLU; higher = larger share of this subpopulation than in DMSO controls; details: 10 µM; 24 h; SM minimal medium; subpopulation (auxotrophy): HLU
How it was run: as §1

[11] = system: Saccharomyces cerevisiae BY4741 SeMeCo community; test: z-score of subpopulation abundance vs DMSO median, subpopulation auxotrophic for HLM; higher = larger share of this subpopulation than in DMSO controls; details: 10 µM; 24 h; SM minimal medium; subpopulation (auxotrophy): HLM
How it was run: as §1

[12] = system: Saccharomyces cerevisiae BY4741 SeMeCo community; test: z-score of subpopulation abundance vs DMSO median, subpopulation auxotrophic for HUM; higher = larger share of this subpopulation than in DMSO controls; details: 10 µM; 24 h; SM minimal medium; subpopulation (auxotrophy): HUM
How it was run: as §1

[13] = system: Saccharomyces cerevisiae BY4741 SeMeCo community; test: z-score of subpopulation abundance vs DMSO median, subpopulation auxotrophic for LUM; higher = larger share of this subpopulation than in DMSO controls; details: 10 µM; 24 h; SM minimal medium; subpopulation (auxotrophy): LUM
How it was run: as §1

[14] = system: Saccharomyces cerevisiae BY4741 SeMeCo community; test: z-score of subpopulation abundance vs DMSO median, subpopulation auxotrophic for HLUM; higher = larger share of this subpopulation than in DMSO controls; details: 10 µM; 24 h; SM minimal medium; subpopulation (auxotrophy): HLUM
How it was run: as §1

[15] = system: Saccharomyces cerevisiae BY4741 SeMeCo community; test: z-score of subpopulation abundance vs DMSO median, subpopulation auxotrophic for U; higher = larger share of this subpopulation than in DMSO controls; details: 10 µM; 24 h; SM minimal medium; subpopulation (auxotrophy): U
How it was run: as §1

[16] = system: Saccharomyces cerevisiae BY4741 SeMeCo community; test: z-score of subpopulation abundance vs DMSO median, subpopulation auxotrophic for HM; higher = larger share of this subpopulation than in DMSO controls; details: 10 µM; 24 h; SM minimal medium; subpopulation (auxotrophy): HM
How it was run: as §1

[17] = system: Saccharomyces cerevisiae BY4741 SeMeCo community; test: z-score of subpopulation abundance vs DMSO median, subpopulation auxotrophic for HU; higher = larger share of this subpopulation than in DMSO controls; details: 10 µM; 24 h; SM minimal medium; subpopulation (auxotrophy): HU
How it was run: as §1

| Structure (SMILES) | mean cell size [1] | z-score of prototroph abundance [2] | z-score of subpopulation abundance [3] | z-score of subpopulation abundance [4] | z-score of subpopulation abundance [5] | z-score of subpopulation abundance [6] | z-score of subpopulation abundance [7] | z-score of subpopulation abundance [8] | z-score of subpopulation abundance [9] | z-score of subpopulation abundance [10] | z-score of subpopulation abundance [11] | z-score of subpopulation abundance [12] | z-score of subpopulation abundance [13] | z-score of subpopulation abundance [14] | z-score of subpopulation abundance [15] | z-score of subpopulation abundance [16] | z-score of subpopulation abundance [17] |
| --- | --- | --- | --- | --- | --- | --- | --- | --- | --- | --- | --- | --- | --- | --- | --- | --- | --- |
| CCCCOc1ccc(CC(=O)NO)cc1 [Bufexamac] | 12.53 ± 0.12 | 1.23 | -0.94 | -1.49 | -0.53 | -0.51 | -1.36 | -0.32 | -0.85 | -0.71 | -1.19 | -1.13 | -0.9 | -1.25 | – | – | – |
| CN1CC(=O)N2[C@H](c3ccc4c(c3)OCO4)c3[nH]c4ccccc4c3C[C@@H]2C1=O [Tadalafil] | 12.3 ± 0.19 | -0.42 | 0.2 | 1.85 | 0.35 | 0.3 | – | – | 1.24 | 0.4 | 1.64 | 0.54 | 1.95 | 1.5 | -1.35 | 0.83 | -0.74 |
| Oc1c(Cl)cc(Cl)cc1Sc1cc(Cl)cc(Cl)c1O [Bithionol] | 12.4 ± 0.28 | – | -3.78 | -1.47 | 6 | 1.88 | – | -0.68 | 3.98 | 2.39 | 4.37 | 3.51 | – | 2.92 | – | -0.03 | 5.87 |
| CCn1cc(C(=O)O)c(=O)c2cc(F)c(N3CCN(C)CC3)cc21 [Pefloxacin Mesylate] | 12.48 ± 0.059 | 0.1 | -0.16 | -0.33 | -0.3 | -0.06 | 0 | -0.04 | – | -0.54 | -0.1 | -0.57 | 0.18 | -0.95 | – | – | -0.36 |
| COc1c(N2CCNC(C)C2)c(F)cc2c(=O)c(C(=O)O)cn(C3CC3)c12 (configuration not stated) [Gatifloxacin] | 12.4 ± 0.17 | -0.15 | -0.13 | -0.51 | – | 0.36 | – | 0.32 | -0.93 | -0.36 | -0.34 | 0.51 | -0.33 | -0.38 | 0.81 | -0.89 | 0.38 |
| CC[C@H](Nc1ncnc2[nH]cnc12)c1nc2cccc(F)c2c(=O)n1-c1ccccc1 [Idelalisib (CAL-101, GS-1101)] | 12.58 ± 0.07 | -0.14 | -0.54 | -0.49 | – | 0.5 | -0.23 | 0.34 | -1.05 | -0.35 | 0.08 | -0.4 | 0.11 | -0.62 | – | – | – |
| CC1CCc2c(N3CCC(O)CC3)c(F)cc3c(=O)c(C(=O)O)cn1c23 (configuration not stated) [Nadifloxacin] | 12.6 ± 0.13 | -0.14 | 0.33 | 0.77 | -0.1 | 0.62 | 0.06 | -0.28 | 0 | -0.45 | 0.15 | -0.22 | – | 0.26 | 0.05 | – | – |
| COc1ccc2cc([C@H](C)C(=O)O)ccc2c1 [Naproxen] | 13 ± 0.17 | 2.14 | -1.11 | -0.03 | 0.45 | -1.6 | -0.86 | -2.93 | 0.23 | -0.86 | 1.33 | -1.97 | -0.97 | -0.08 | -1.21 | – | – |
| CN1CCC[C@@H]1Cc1c[nH]c2ccc(CCS(=O)(=O)c3ccccc3)cc12 [Eletriptan HBr] | 12.5 ± 0.44 | 0.55 | 0.9 | 0.61 | 0.1 | -1.12 | – | -0.86 | -0.15 | -0.54 | -0.5 | -0.47 | – | -0.74 | -0.94 | 0.08 | -1.27 |
| O=C1NCC2(CCN(CCc3ccccc3)CC2)O1 [Fenspiride HCl] | 12.6 ± 0.16 | – | 0.25 | -0.18 | -0.41 | -0.49 | – | 0.21 | 0.27 | 1.03 | 0.35 | -0.64 | -0.59 | 1.16 | 0.18 | -0.15 | -0.8 |
| CCN(CC)CCNC(=O)c1cc(Cl)c(N)cc1OC [Metoclopramide HCl] | 12.4 ± 0.31 | 0.83 | 1.12 | -0.18 | – | -1.25 | – | -1.49 | 0.1 | -0.43 | -0.58 | -1.06 | -0.48 | -0.49 | -1.06 | 1.14 | -0.72 |
| Cc1cc(C)nc(O)n1.O=C(Nc1ccc([N+](=O)[O-])cc1)Nc1ccc([N+](=O)[O-])cc1 [Nicarbazin] | 12.4 ± 0.18 | 0.74 | -0.21 | -0.96 | -0.25 | 0.22 | – | -0.4 | -1.2 | -0.28 | -0.49 | -0.86 | -0.52 | -0.56 | 0.5 | -0.62 | -0.22 |
| Clc1ccc(C(Cn2ccnc2)OCc2csc3c(Cl)cccc23)c(Cl)c1 (configuration not stated) [Sertaconazole nitrate] | 12.5 ± 0.29 | -8.82 | -9.36 | 1.38 | 36.6 | 1.93 | – | -2.33 | 16.1 | 11.1 | 28.5 | 3.4 | 2.6 | 28.5 | 0.4 | 0.2 | 14.5 |
| CCCCCOc1ccc(-c2cc(-c3ccc(C(=O)N[C@H]4C[C@@H](O)[C@@H](O)NC(=O)[C@@H]5[C@@H](O)[C@@H](C)CN5C(=O)[C@H]([C@H](O)CC(N)=O)NC(=O)[C@H]([C@H](O)[C@@H](O)c5ccc(O)c(OS(=O)(=O)O)c5)NC(=O)[C@@H]5C[C@@H](O)CN5C(=O)[C@H]([C@@H](C)O)NC4=O)cc3)no2)cc1 [Micafungin Sodium] | 12.4 ± 0.26 | – | -8.01 | 5.22 | – | 1.46 | 0.72 | 1.81 | 42.5 | 12 | 61.8 | 13.9 | 4.1 | 86.5 | – | – | – |
| C=CC[C@@H]1/C=C(\C)C[C@H](C)C[C@H](OC)[C@H]2O[C@@](O)(C(=O)C(=O)N3CCCC[C@H]3C(=O)O[C@H](/C(C)=C/[C@@H]3CC[C@@H](O)[C@H](OC)C3)[C@H](C)[C@@H](O)CC1=O)[C@H](C)C[C@@H]2OC [Tacrolimus (FK506)] | – | -1.63 | 2.07 | 0.71 | 1.87 | -1.01 | 0.93 | 1.02 | 1.89 | 1.27 | 1.8 | 1.84 | – | 2.77 | -0.41 | 1.61 | 1.08 |
| CCOC(=O)C1=C(COCCN)NC(C)=C(C(=O)OC)C1c1ccccc1Cl (configuration not stated) [Amlodipine] | 13 ± 0.37 | 2.13 | 3.04 | 4.02 | 3.95 | -7.07 | – | -8.26 | 5.86 | -3.87 | 9.49 | -6.23 | -4.72 | -1.8 | -7 | – | -7.36 |

Reference: the supplement of paper PMC8975748
